Screen size: about 52,000 compounds; about 1,700 (3.3%) were called active. Rule as the data show it: active = survival mostly below about 52% (no sharp cut-off); inactive = mostly above about 56%. The sample as a whole holds a higher share of actives than the screen did.
Test system: Wild type
Experiment: S. aureus survival, RN4220 and DeltatarO strains – OD600, teichoic acid synthesis inhibitors, primary screen (AID 463173)
Conditions: S. aureus RN4220 wild type/DeltatarO growth, OD600, 18 h, active compounds read low, screened at 18.75 µg/mL (by protocol)

SMILES	survival
COC(=O)c1ccc(Cn2nc(-c3ccc(C)cc3)ccc2=O)cc1	145% (inactive)
O=C(Nc1ccc2oc(=O)ccc2c1)c1cccc(F)c1	106% (inactive)
COc1ccc(-c2noc(COc3cc(C)c(Br)c(C)c3)n2)cc1OC	80% (inactive)
COC(=O)c1cc(-c2ccc(C)cc2)c2c(=O)n(C)c(=O)n(C)c2n1	105% (inactive)
COC(=O)c1sccc1S(=O)(=O)N(CC(=O)NCc1ccc(C)cc1)c1ccc(C)c(C)c1	74% (inactive)
COc1ccc(/C=C/c2nc(-c3ccccc3O)n(-c3ccccc3)n2)cc1OC	8% (active)
COCCn1c(C)cc(O)c(C(c2ccc(Cl)cc2)N2CCN(c3ccccc3)CC2)c1=O (centres undefined)	65% (inactive)
COc1ccc2oc(=O)c(C(=O)Nc3cccc(C(=O)O)c3)cc2c1	68% (inactive)
CCc1ccc(-n2nc(C)c3c(C(=O)Nc4cc(OC)cc(OC)c4)cc(C)nc32)cc1	66% (inactive)
CCCCOc1ccc(Cn2c(=O)sc3ccccc32)cc1	-4% (active)
CCOc1ccccc1N(CC)C(=O)c1cc2ccc3cccnc3c2[nH]1	74% (inactive)
Cc1ccc(NC(=O)C2C3C=CC4(O3)C2C(=O)N(c2ccccc2F)C4C(=O)NC2CCCC2)cc1 (centres undefined)	84% (inactive)
COc1cccc2cc(-c3cn4c(n3)sc3cc(F)ccc34)c(=O)oc12	75% (inactive)
COc1ccccc1-c1nnc(SCC(=O)c2ccc(F)cc2)n1-c1ccccc1	0% (active)
COc1ccc(-n2c(SCC(=O)N3CCC(C)CC3)nc3c([nH]c4ccccc43)c2=O)cc1	79% (inactive)
Cc1ccc(OCCCCn2c(-c3ccc(Cl)cc3)nc3ccccc3c2=O)cc1	67% (inactive)
Cc1ccc(Nc2c(-c3ccc(O)cc3)nc3cccc(C)n23)cc1	91% (inactive)
CCOc1ccc(CCNC(=O)c2cc3cc4ccc(OC)cc4nc3s2)cc1OCC	101% (inactive)
COc1ccccc1CNC(=O)CSC1=Nc2ccccc2N=C(c2ccc(F)cc2)C1	73% (inactive)
CCC(Sc1nc2ccncc2[nH]1)C(=O)Nc1cc(Cl)ccc1C (centres undefined)	126% (inactive)
CCOC(=O)Cc1c(C)nc2cc(-c3ccc(C(C)(C)C)cc3)nn2c1C	-2% (active)
Cc1cccc(Cn2c(=O)n(CCc3ccccc3)c(=O)c3c(C)c(C)sc32)c1	90% (inactive)
Cc1cccc(-c2nnc(SCC(=O)N3CCCc4ccccc43)o2)c1	5% (active)
CCC(=O)Nc1sc2c(c1C(=O)Nc1ccc(OC)cc1)CCC(C(C)(C)C)C2 (centres undefined)	2% (active)

SMILES	survival
CCS(=O)(=O)N1CC(=O)N(c2ccccc2C)C(C)(C(=O)NC2CCCCC2)C1 (centres undefined)	82% (inactive)
Cc1ccc(C)c(CN2C(=O)c3ccccc3Sc3ccc(C(=O)NCc4ccco4)cc32)c1	-1% (active)
COc1ccc(-c2cc(C)no2)cc1S(=O)(=O)N1CCc2ccccc21	76% (inactive)
Cc1cccn2c(=O)c(C(=O)NCCc3ccc(Cl)cc3)cnc12	77% (inactive)
Cc1ccc(NS(=O)(=O)c2ccc3[nH]c4c(c3c2)CCCCCC4)cc1C	-3% (active)
Cc1ccc(-n2nc(CO)c(C(=O)NCCC(C)C)n2)cc1C	116% (inactive)
CCc1ccc(NC(=O)c2ccc3oc(=O)n(Cc4ccccc4)c3c2)cc1	1% (active)
Cn1c(=O)c(=O)n(C)c2cc(NC(=O)c3cccc(F)c3)c(Cl)cc21	71% (inactive)
Cc1c(NC(=O)C(C)(C)Oc2ccc(Cl)cc2)cccc1-c1nc2ncccc2o1	-3% (active)
O=C(Nc1ccccc1C(=O)OCc1cc(=O)n2c3c(sc2n1)CCCC3)c1ccccc1	94% (inactive)
Cc1ccc(Cn2c(CNC(=O)Cc3cccc([N+](=O)[O-])c3)nc3cccnc32)cc1	67% (inactive)
COC(=O)c1ccc(NC(=O)CCn2cccn2)cc1	88% (inactive)
Cc1cccc(-c2nc(SCc3ccc(Br)cc3)n3[nH]c(=O)cc3n2)c1	83% (inactive)
CC(=O)Nc1ccc(S(=O)(=O)Nc2ccc(-c3cn4c(C)csc4n3)cc2)cc1	69% (inactive)
Cc1ccc(Cn2c(=O)c3ccccc3n3c(-c4ccccc4)nnc23)cc1	91% (inactive)
COC(=O)c1cc2oc(C)cc2n1Cc1ccc(Cl)cc1	72% (inactive)
Cc1ccc2c(CNCCc3ccco3)c(C(=O)O)n(Cc3ccc(F)cc3)c2c1	66% (inactive)
Cc1ccc(CCNC(=O)c2ccc3c(c2)N(Cc2cccc(F)c2)C(=O)c2ccccc2S3)cc1	71% (inactive)
COCCNc1ccc2cc(S(=O)(=O)N3CCCCC3)ccc2n1	56% (inactive)
CCCCOc1ccc(CN2C(=O)C(=O)c3cc(C)ccc32)cc1OC	87% (inactive)
Cc1ccccc1OCC(=O)N1CCC(c2nc3ccccc3s2)CC1	65% (inactive)
O=C(Cn1c(=O)n(Cc2ccccc2)c(=O)c2sc3ccccc3c21)NCc1ccccc1Cl	125% (inactive)
COc1ccc(CC(=O)NCCc2csc3nc(-c4ccccc4F)nn23)cc1	55% (inactive)
Cc1ccc(-c2cc(C(=O)O)n(Cc3ccccc3)n2)cc1	63% (inactive)

SMILES	survival
COc1ccc(OCC(=O)NC2CC(=O)N(c3cccc(OC)c3)C2)cc1 (centres undefined)	-3% (active)
COc1ccc(CC(=O)Nc2cc(-c3cn4cccnc4n3)ccc2C)cc1OC	85% (inactive)
CCOC(=O)c1ccc(NC(=O)CCn2ccc(C)n2)cc1	110% (inactive)
Cc1cc(OC(=O)c2cc(-c3ccc4c(c3)OCCO4)on2)ccc1Cl	-6% (active)
COc1ccc(-c2cn3nc(SCC(=O)Nc4cc(C)cc(C)c4)ccc3n2)cc1	68% (inactive)
COc1cc(C(=O)n2nc(C)c(Sc3ccc(Cl)cc3)c2C)cc(OC)c1OC	47% (inactive)
CCOc1ccc(NC(=O)c2ccc(NC(=O)N3CCSc4ncccc43)cc2)cc1	64% (inactive)
CC(C)c1ccc(Nc2c(-c3ccccn3)nc3ccccn23)cc1	-21% (active)
COc1ccc(Cl)cc1NC(=O)c1c(NCc2ccc(C)o2)sc2c1CCCCC2	80% (inactive)
CN1CC2(C)CN(C(=O)c3ccccc3Cl)CC(C)(C1)C2	112% (inactive)
FC(F)(F)c1cccc(Nc2c3c(nc4ccc(Cl)cc24)CCC3)c1	5% (active)
O=C(CCSCc1ccc(Cl)cc1)NCCc1ccccc1	-6% (active)
COCCn1c(C)nnc1SCC1CCCO1 (centres undefined)	127% (inactive)
COc1ccc(C)cc1NC(=O)CSc1nc2ccccc2nc1N1CCOCC1	72% (inactive)
CCc1ccc(-c2nn(CC(=O)NC3CCCCC3)c3c2cnc2ccc(F)cc23)cc1	68% (inactive)
CC(C)NC(=O)C1CCCCC1C(=O)O (centres undefined)	88% (inactive)
Cc1ccccc1NC(=O)C(=O)NCC1(c2ccccc2)CCCC1	94% (inactive)
Cc1ccc(-c2nc(S(=O)(=O)c3ccc(F)cc3)c(N3CCN(c4ccccc4)CC3)o2)cc1	89% (inactive)
COc1ccc(-c2cc(C(=O)Nc3sc4c(c3C#N)CCCC4)no2)cc1OC	80% (inactive)
COCCCN1C(=O)c2[nH]nc(-c3ccccc3O)c2C1c1ccc(OC)cc1 (centres undefined)	85% (inactive)
Cc1cccc(Nc2nc3nonc3nc2Nc2cccc(C)c2C)c1C	102% (inactive)
Cc1ccc(C(=O)c2oc3ccccc3c2NC(=O)c2nc(S(C)(=O)=O)ncc2Cl)cc1F	83% (inactive)
CCOc1cc(Br)c(C2C(C(=O)OC)=C(C)NC3=C2C(=O)c2ccccc23)cc1OCC (centres undefined)	96% (inactive)
CCN1c2ccccc2-c2nc(SCC(=O)NCc3ccccc3)ncc2S1(=O)=O	74% (inactive)

SMILES	survival
CC(=O)Nc1ccc(S(=O)(=O)NCCc2cn3ccsc3n2)cc1	72% (inactive)
CC(C)c1ccc2oc(-c3cc(NC(=O)c4cccnc4)ccc3Cl)nc2c1	1% (active)
CCOc1ccc(S(=O)(=O)NCCc2sc(-c3ccc(C)cc3)nc2C)cc1	73% (inactive)
CN(C(=O)CSc1nc(C2CCCC2)nc2c1c(=O)n(C)c(=O)n2C)c1ccccc1	128% (inactive)
CCn1c(SCc2ccccc2)nnc1C1CCCCC1	106% (inactive)
Cc1ccc(NC(=O)CCC(=O)N2Cc3ccccc3Oc3ncccc32)cc1	22% (inactive)
Cc1ccc(C(C)C)c(OCC(=O)Nc2ccc(-c3nc4ncccc4o3)cc2C)c1	69% (inactive)
CCOc1ccc(N2CC(c3nc4ccccc4n3CCCCOc3ccc(OC)cc3)CC2=O)cc1 (centres undefined)	71% (inactive)
CCOC(=O)c1cccc(NC(=O)N2CCC(CN3CCc4ccccc4C3)CC2)c1	71% (inactive)
CCc1cccc(NC(=O)CNS(=O)(=O)c2ccc3nc(C)sc3c2)c1	72% (inactive)
COc1ccc(N(CC(=O)N2CCN(c3cccc(Cl)c3)CC2)S(=O)(=O)c2c(C)noc2C)cc1	84% (inactive)
COc1ccccc1N1CCN(CC(O)COc2ccc(C)cc2C(C)(C)C)CC1 (centres undefined)	2% (active)
COc1ccc(-c2nc(CNC(=O)Nc3ccccc3)c(C)o2)cc1	84% (inactive)
CC1CCN(C(=O)c2cc(-c3cccc(Cl)c3)on2)CC1	-15% (active)
Nc1c(C(=O)c2ccc(F)cc2)sc(Nc2ccccc2F)c1S(=O)(=O)c1ccc(Br)cc1	74% (inactive)
Cc1nn2c3c(cnc2c1-c1ccc(Cl)cc1)C(=O)CC(c1ccc(C(C)C)cc1)C3 (centres undefined)	78% (inactive)
COc1ccc(N2CCN(C(=O)c3oc4ccccc4c3NC(=O)c3ccccc3OC)CC2)cc1	129% (inactive)
CCC(C)n1c(=O)c2sccc2n2c(CCCC(=O)Nc3ccc(F)cc3)nnc12 (centres undefined)	97% (inactive)
Cc1cc(C)nc(Nc2nc3ccccc3s2)n1	109% (inactive)
COc1cccc(-n2c(=O)c3c4c(sc3n(Cc3ccccc3C#N)c2=O)CCCC4)c1	80% (inactive)
Cc1ccc(-n2cc(-c3ccccc3)c3c(N4CCCCC4)ncnc32)cc1	80% (inactive)
CCOC(=O)c1cccc(NC(=O)CCCn2c(C)c3cnn(-c4ccccc4)c(=O)c3c2C)c1	77% (inactive)

From PubChem BioAssay AID463173 (ICCB-Longwood Screening Facility, Harvard Medical School, 2010)
